# Assay results reported in PubChem BioAssay (NCI).
# The panel holds about 83,000 compounds, 20% with a hit somewhere; the sample as a whole holds those more often.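 In brief: 96-well plates, 48 h treatment, single concentration, percent growth endpoint.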 Calls of active or inactive are those of the source. The calls were made as follows: active = growth percent below 10; inactive = the rest.
# Tested on: RXF 393 renal
# Test: NCI-60 one-dose screen, 48 h (100 = growth as untreated, 0 = no growth, -100 = all killed)
# Settings: 10 µM
row,SMILES,growth
1,COc1cc2c3c(n([C@H]4CCOC4)c(=O)c2cc1OC)-c1cc2c(cc1C3=O)OCO2,41.7% (inactive)
2,C=C/C(C)=C/C[C@]1(C)[C@H](C)[C@@H](OC(=O)CCC)[C@H](O)[C@@]23C(=C[C@H](OC)C[C@@H]12)[C@@H](OC(=O)CCC)O[C@H]3OC(C)=O,-89.4% (active)
3,Fc1ccc2[nH]cc(-c3nc(-c4ccsc4)cs3)c2c1,100% (inactive)
4,CN1CCc2c(sc3nc4n(-c5ccc(Cl)cc5)cnn4c(=O)c23)C1,122% (inactive)
5,O=C(CCCNC(=O)c1nc(-c2ccccc2)n(-c2ccccc2)n1)NO,103% (inactive)
6,Nc1ccc(-c2cccs2)cc1NC(=O)c1ccc(CCCC(=O)Nc2ccc(C3CC3N)cc2)cc1 (stereo not drawn),77% (inactive)
7,CCOC(=O)c1sc2ncnc(Nc3ccc(NC(=O)Nc4ccc(Cl)cc4)cc3)c2c1C,19.4% (inactive)
8,CCNc1nc(C(F)(F)F)nc2c1sc(=S)n2-c1ccccc1,100% (inactive)
9,COc1ccc([C@H]2[C@H](C(=O)Nc3cccnc3)c3ccccc3C(=O)N2c2ccccc2)cc1,94.2% (inactive)
10,O=C(CCCCNC(=O)c1nc(-c2ccccc2)n(-c2ccccc2)n1)NO,84.2% (inactive)
11,COc1cc(CNC(=O)C2CSC3(C)c4ccccc4C(=O)N23)cc(OC)c1OC (stereo not drawn),98.7% (inactive)
12,COc1cc2c3c(n(C4CCNCC4)c(=O)c2cc1OC)-c1cc2c(cc1C3=O)OCO2,-56.4% (active)
13,C[C@@H](O)[C@H]1C(=O)N2C(C(=O)O)=C(SC3CN[C@H](C(=O)N(C)C)C3)[C@H](C)[C@H]12 (stereo partly drawn),114% (inactive)
